MbtI inh = blocks the Mycobacterium tuberculosis siderophore enzyme MbtI; AID 493033; inhibition, % (test concentration not listed); actives 0.89% (n = 100,000); purified MbtI enzyme, fluorescence intensity read-out; in the data active = inhibition mostly above about 56%, no sharp cut-off; inactive = mostly below about 77%
MenB inh = inhibitors of Mycobacterium tuberculosis MenB enzyme | MenB enzyme assay, absorbance read-out | inhibition, % (concentration not given with the values) | actives 0.43% (n = 100,000) | AID 540299; in the data active = inhibition above about 21%, passing the limit was not always enough
PV pol inh = poliovirus RNA polymerase inhibition; % elongation, % (compound at 16.7 µg/mL); P03300; actives 0.66% (n = 150,000); poliovirus polymerase elongation, fluorescence polarization; hits give low values; AID 588519; in the data active = % elongation below about 90%
Target sequence (P03300 1749-2209 limits assumed): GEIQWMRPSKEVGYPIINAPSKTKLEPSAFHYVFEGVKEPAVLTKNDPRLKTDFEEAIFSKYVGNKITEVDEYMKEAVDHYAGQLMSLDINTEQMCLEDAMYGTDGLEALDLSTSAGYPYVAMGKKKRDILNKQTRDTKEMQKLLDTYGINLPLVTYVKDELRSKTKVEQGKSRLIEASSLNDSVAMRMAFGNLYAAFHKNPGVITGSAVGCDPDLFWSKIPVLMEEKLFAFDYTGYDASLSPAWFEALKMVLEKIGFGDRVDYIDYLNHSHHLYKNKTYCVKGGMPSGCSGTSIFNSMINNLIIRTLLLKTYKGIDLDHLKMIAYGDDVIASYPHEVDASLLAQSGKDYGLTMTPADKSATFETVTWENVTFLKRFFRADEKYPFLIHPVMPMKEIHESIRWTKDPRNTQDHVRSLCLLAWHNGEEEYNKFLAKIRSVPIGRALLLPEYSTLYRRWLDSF
An asterisk follows results filed as active; x = no result given; ! = a repeat was not active. Only some compounds are listed: those with a hit (about 1.4% of all), similar ones and a draw of the others.

SMILES	MbtI inh	MenB inh	PV pol inh
Cc1ccc(C2=NNC(c3cccc(C)n3)S2)cc1 (stereo not given)	84.8	-66.5	103.0
O=C1C(O)=C(O)C(=O)C(O)=C1O	-36.5	-4.8	97.0*!
CCOc1ccc(NC2=CC(=O)CCC2)cc1	-11.3	2.8	101.0
CC/C(=N/NC(=O)C1C2CCCCC21)c1ccc(O)cc1 (stereo not given)	-18.8	-12.1	101.0
c1ccc(-c2nnc3n2N=C(c2cccs2)CS3)cc1	-9.6	-4.0	105.0
CC(NC1CCCC(C)C1C)C(=O)Nc1ccc2c(c1)OCCO2 (stereo not given)	1.6	4.6	99.0
CCCN1CCN(C(=O)c2c(C)nn(-c3ccccc3)c2Cl)CC1	7.2	-22.4	102.0
CC1CCN(S(=O)(=O)c2ccc(S(=O)(=O)N3CCCN(Cc4ccccc4)C3)cc2)CC1	0.0	35.8*	104.0
CCc1nn2c(C)cc(=O)[nH]c2c1C	x	5.6	103.0
O=C(COC(=O)c1cccnc1Cl)Nc1ccccc1C(F)(F)F	2.3	x	99.0
CCCNC(=S)Nc1ccccc1Br	4.6	-18.6	106.0
CC(C)(C)/C(O)=C/c1nc2ccccc2oc1=O	-1.6	64.0*	97.0
O=C1c2ccccc2C(O)(Cc2ccccc2)N1C1CCCCC1 (stereo not given)	-3.6	-1.0	103.0
CN1C(=O)C(=Cc2ccccc2OCc2ccccc2)C(=O)N(C)C1=S	77.1	-25.2	100.0
CC(C)Oc1ccc(CNC(=O)c2cnc3sc(N4CCCC4)nn3c2=O)cc1	x	x	15.0*
Cc1ccc(C(=O)N(CC#N)CC#N)cc1	-12.3	-4.2	102.0
O=C(COC(=O)c1ccc2c(c1)NC(=O)CS2)NCc1cccs1	10.4	7.3	11.0*
CCOC(=O)c1sc(NC(=O)C2c3ccccc3Oc3ccccc32)c(C(=O)OCC)c1C	x	x	100.0
O=C(Nc1ccc(-c2nc3ccccc3o2)c(O)c1)c1ccccc1	x	x	105.0
O=C(CSCc1c(Cl)cccc1Cl)N1CCOCC1	-14.3	-2.1	101.0
Cc1ccc(C(=O)CSc2cccc[n+]2[O-])cc1	69.3*	x	100.0
O=C(c1cc(-c2ccc3c(c2)OCO3)on1)N(C1CCCCC1)C1CCCCC1	-5.3	-17.0	101.0
CC(NC(=O)CN1C2CCC1CC(=O)NC2)c1ccccc1 (stereo not given)	-0.4	28.6*	100.0
N#Cc1ccc(OC(C(F)(F)F)C(F)(F)F)cc1C#N	1.3	-22.7	100.0
CC(C)CCn1c(=O)c2cccnc2n(Cc2cccc(Cl)c2)c1=O	-10.7	-4.4	100.0
SMILES	MbtI inh	MenB inh	PV pol inh
O=C(O)c1ccc(NC2OC(CO)C(O)C2O)cc1 (stereo not given)	x	-15.0	90.0*
COC(=O)/C=C1/OC(c2ccc(Cl)cc2)=CC1=O	100.2*	-57.9	108.0
O=C(Cc1ccccc1)Nc1nonc1-c1ccccc1	-9.4	-15.2	101.0
CCC(=O)Nc1ccc(N2CCN(C(=O)C(C)C)CC2)cc1	x	2.2	100.0
COc1ccc(-n2cc(C(=O)NCCOc3cccc(-n4cnnn4)c3)nn2)cc1	-2.6	-5.3	102.0
COc1ccc(N2CCN(S(C)(=O)=O)CC2)cc1	-2.1	39.7*	101.0
CC(CN1CCCN(C)CC1)c1ccccc1 (stereo not given)	-5.5	-21.9	102.0
CC(C)CCN1C(=O)c2ccc(C(=O)C(C#N)c3ccccn3)cc2C1=O (stereo not given)	11.7	-1.2	99.0
N#Cc1ccc(CSc2nnc(-c3sc4ccccc4c3Cl)o2)cc1	-9.1	-10.5	102.0
Cc1ccc(S(=O)(=O)N[C@@H](Cc2ccccc2)C(=O)CCl)cc1	64.3*	-13.9	102.0
CCn1c(CCC(=O)N2CCN(c3ccccn3)CC2)nc2cc(S(N)(=O)=O)ccc21	103.1	-1.1	55.0*
CCOC(=O)c1c(C)n(C)c2ccc(OCC)cc12	x	-26.0	105.0
c1ccc(N=c2[n-][n+](-c3ccccc3)cn2-c2ccccc2)cc1	x	-37.6	85.0*
CCN(c1ccccc1C)S(=O)(=O)c1nnc(NC(=O)c2ccco2)s1	x	x	112.0
O=C(c1cc(O)ccc1O)c1coc2ccc(O)cc12	99.8*	12.7	101.0
COc1cccc(NC(=O)Cn2sc3ccccc3c2=O)c1	98.3	-62.1	105.0
O=c1[nH]c(=O)n(Cc2ccccc2)c2ncn(Cc3ccco3)c12	-16.8	-12.4	107.0
CN(C)CCCN1C(=O)C(=O)/C(=C(/O)c2ccc(S(=O)(=O)N(C)C)cc2)C1c1ccccc1 (stereo not given)	7.8	4.6	101.0
Cc1cc(=O)[nH]c2nnc(SCc3c(F)cccc3Cl)n12	x	x	99.0
CCC(Sc1nc2ncccc2o1)C(=O)Nc1ccc(OC)c(Cl)c1 (stereo not given)	-8.6	5.7	102.0
OCCP(c1ccccc1)c1ccccc1	-25.9	61.2*	100.0
Cc1cc(Cl)ccc1OCCSc1nnc(-c2cccs2)o1	x	x	10.0*
O=C(O)c1cccc(S(=O)(=O)/N=C2/C=C(NS(=O)(=O)c3ccccc3)C(=O)c3ccccc32)c1	29.1	-8.5	96.0
CCn1c(CCC(=O)O)nc2cc(S(N)(=O)=O)ccc21	91.7	-65.1	64.0*
O=C(NCc1ccco1)c1ccc(S(=O)(=O)N2CCCC2)cc1	-14.6	-2.4	106.0
SMILES	MbtI inh	MenB inh	PV pol inh
Cc1[nH]n(-c2ccccc2)c(=O)c1C1=c2ccccc2=NC1=O	x	13.6	95.0
O=C1Nc2ccccc2/C1=C\c1ccc(N2CCOCC2)cc1	-7.5	-89.7	113.0
N#Cc1c2c(c(-c3ccccc3)[nH]c1=S)CCCC2	50.9*	-21.8	101.0
COc1ccc2c(c1)cc1n2CCN=C1N	x	-5.3	89.0*
N#Cc1c(N)c(C#N)c(-c2ccccc2)c2c1CCCC2	x	-7.5	108.0
CCS(=O)c1ccccc1C(=O)NCc1ccc(C)cc1 (stereo not given)	99.9*	-28.5	100.0
COC(=O)c1sccc1NC(=O)Nc1cn(C)c(=O)c2ccccc12	51.2	4.1	98.0
O=C(NCCC1=CCCCC1)C1CCCN(C(=O)N2CCOc3ccccc32)C1 (stereo not given)	-7.0	9.0	99.0
CCCSc1nc(-c2ccc(OC)cc2)cc(-c2ccccc2OC)c1C#N	x	x	88.0*
CCO/C=C1/C(=O)N(c2ccc(OC)cc2)C(=O)c2ccccc21	25.9	-2.1	82.0*
NC(=O)CNC(=O)Cc1c(Cl)cccc1Cl	-5.8	-7.5	101.0
CCOC(=O)c1c(NC(=O)c2noc3c2CC(C(C)(C)C)CC3)sc2c1CCCC2 (stereo not given)	x	x	76.0*
CC(C)C(=O)N(c1ccc(Cl)cc1)C1C=CS(=O)(=O)C1 (stereo not given)	-0.4	-6.9	102.0
COc1ccccc1C(=O)OCC(=O)Nc1ccccc1	3.5	x	103.0
Cc1cc(C(=O)Nc2sc3c(c2C(N)=O)CCCC3)on1	97.3	-40.9	93.0
CCC(C)N1C(=O)/C(=C\c2cnn(-c3ccccc3)c2)C(=O)NC1=S (stereo not given)	80.2*	-29.5	99.0
O=C(CC(=O)Nc1ccccc1)Nc1ccccc1	-1.9	x	x
ClCc1csc(Nc2ccccc2)n1	11.4	x	110.0
O=c1c2ccccc2nnn1CSC(=S)N1CCCC1	36.0	-31.0	107.0
O=C(O)CC(CP(c1ccccc1)c1ccccc1)C(=O)O (stereo not given)	-17.3	-146.4	101.0
COc1ccc(C2=NN(C(=O)CNc3ccccc3C(=O)Nc3ccccc3)C(c3ccco3)C2)cc1 (stereo not given)	97.0	-13.3	104.0
CC(C)(C)c1ccc(C(=O)Nc2ccc(-c3nc4ccccc4o3)c(O)c2)cc1	x	x	-10.0*
COc1ccc(C2CC(c3cc(OC)cc(OC)c3)=NC(N)=N2)cc1 (stereo not given)	x	-19.4	103.0
COC(=O)C1=NC=CN2CCS(=O)(=O)N=C12	18.0	-28.7	x
CC(C)c1ccc(NC(=O)c2ccc(NC(=O)CCS(=O)(=O)c3cccs3)cc2)cc1	x	x	105.0
CC(C)(C)c1cs/c(=N/c2ccccn2)n1-c1ccc(Cl)cc1	-10.8	-6.1	102.0
O=C(O)COc1ncnc2ccccc12	9.8	27.4*	104.0

Source: PubChem (ICCB-Longwood Screening Facility, Harvard Medical School)
